Screening data (PubChem)
LANA DNA inh – blocks KSHV LANA C-terminal domain binding to DNA; inhibition, % at 9 µM; MBP-C-LANA/FAM-LBS DNA binding, fluorescence polarization; 340,000 compounds, 0.078% hits; AID 504423;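 active = highest replicate inhibition at or above 60% at 9 µM, even if other replicates fall short; inactive = all replicates below 60% inhibition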;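 also: 0% = neutral control wells and 100% = 4 µM acridine orange control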
N-glyco inh – blocks N-linked glycosylation in D54 reporter cells; reporter increase, % at 12.5 µM; D54 ERlucT glycosylation luciferase reporter, 24 h; percent of 100 nM tunicamycin response; 360,000 compounds, 0.23% hits; AID 588692;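 active = mean luciferase reporter signal, scaled so untreated is 0 and the glycosylation-blocking control 100, at or above a set limit in every replicate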;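 also: luciferase carries N-glycosylation sites so blocking glycosylation raises the light; 0% = median of neutral control wells and 100% = median of 100 nM tunicamycin wells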
HDAC3 inhib – human HDAC3 inhibition; O15379; recombinant HDAC3, fluorogenic peptide/trypsin coupled, fluorescence; inhibition, % at 8.3 µM; 320,000 compounds, 0.15% hits; AID 2718; in the data active = inhibition above about 26%, passing the limit was not always enough
CASP6 VEID inh – inhibitors of human caspase-6; purified caspase-6, Z-VEID-R110 cleavage fluorescence; inhibition, % at 12.5 µM; 350,000 compounds, 0.53% hits; AID 686996;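 active = mean inhibition across replicates at least about 35%, with every replicate also reaching that limit, limit read from the data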;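 also: 0% = median of neutral control wells and 100% = no fluorescence left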
Keap1 Nrf2 FP – disrupts human Keap1 binding to Nrf2 peptide; inhibition, % at 9.4 µM; Keap1 Kelch-Nrf2 peptide fluorescence polarization, 1536-well; 340,000 compounds, 0.15% hits; Q14145; AID 504523; in the data active = inhibition above about 12%;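 also: human Keap1 Kelch domain with fluorescein labeled Nrf2 9mer peptide probe; 0% = neutral control wells and 100% = peptide positive control; higher means more block of Keap1 binding to Nrf2 peptide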
NSD2 inh – NSD2 (human) methyltransferase inhibition | O96028 | NSD2 peptide methylation, AlphaScreen, 120 min | inhibition, % at 12.5 µM | 310,000 compounds, 0.54% hits | AID 743445; in the data active = inhibition above about 50%
Target sequence (O96028 whole entry, looked up): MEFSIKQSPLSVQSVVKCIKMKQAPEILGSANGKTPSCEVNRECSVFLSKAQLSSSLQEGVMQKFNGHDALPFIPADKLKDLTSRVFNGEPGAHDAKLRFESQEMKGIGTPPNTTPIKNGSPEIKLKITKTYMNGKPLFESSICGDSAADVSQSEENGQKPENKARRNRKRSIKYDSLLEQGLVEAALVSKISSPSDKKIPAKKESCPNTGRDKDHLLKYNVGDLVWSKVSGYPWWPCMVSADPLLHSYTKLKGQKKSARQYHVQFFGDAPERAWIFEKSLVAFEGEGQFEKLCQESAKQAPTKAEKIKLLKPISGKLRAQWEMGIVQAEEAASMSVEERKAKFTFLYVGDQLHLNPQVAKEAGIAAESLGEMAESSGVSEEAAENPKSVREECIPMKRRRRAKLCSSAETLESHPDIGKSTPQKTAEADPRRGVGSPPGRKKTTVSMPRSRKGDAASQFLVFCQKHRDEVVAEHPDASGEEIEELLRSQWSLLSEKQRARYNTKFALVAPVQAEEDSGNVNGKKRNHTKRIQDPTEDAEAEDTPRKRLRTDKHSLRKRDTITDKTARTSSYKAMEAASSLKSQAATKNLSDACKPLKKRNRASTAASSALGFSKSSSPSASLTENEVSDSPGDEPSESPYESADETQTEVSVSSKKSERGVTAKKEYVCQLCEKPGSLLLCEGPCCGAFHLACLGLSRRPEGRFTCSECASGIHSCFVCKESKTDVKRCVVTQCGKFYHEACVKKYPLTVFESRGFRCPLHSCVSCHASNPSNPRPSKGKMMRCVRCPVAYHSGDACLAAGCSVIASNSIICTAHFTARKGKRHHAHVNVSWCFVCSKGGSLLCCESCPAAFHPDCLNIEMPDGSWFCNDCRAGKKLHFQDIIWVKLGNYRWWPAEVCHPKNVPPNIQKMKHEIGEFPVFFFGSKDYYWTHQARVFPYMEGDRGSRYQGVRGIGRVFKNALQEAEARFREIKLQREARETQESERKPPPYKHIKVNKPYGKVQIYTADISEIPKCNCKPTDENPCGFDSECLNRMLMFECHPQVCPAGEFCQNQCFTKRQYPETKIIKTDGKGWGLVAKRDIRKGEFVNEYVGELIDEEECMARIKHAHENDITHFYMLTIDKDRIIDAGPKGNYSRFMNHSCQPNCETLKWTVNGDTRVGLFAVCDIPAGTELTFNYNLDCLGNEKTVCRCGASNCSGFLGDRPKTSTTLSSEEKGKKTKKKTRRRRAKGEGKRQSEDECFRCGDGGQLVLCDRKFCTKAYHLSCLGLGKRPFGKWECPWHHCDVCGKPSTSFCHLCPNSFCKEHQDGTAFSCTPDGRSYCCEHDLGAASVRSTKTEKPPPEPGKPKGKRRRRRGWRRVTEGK
Keap1 Kelch bind – binders of human Keap1 Kelch domain. shares compounds with Keap1 Nrf2 FP. Keap1 Kelch thermal shift, delta Tm; active compounds read high. max delta Tm, degrees C. 400 compounds, 8% hits. AID 651823; in the data active = max delta Tm above about 0.48 degrees C
Sypro dye melt – counter-screen for Keap1 thermal shift hits: dye-only artifacts | delta Tm, degrees C (no concentration beside the values) | AID 651858 | Sypro Orange dye-only thermal melt, no protein, delta Tm; top dose 26 µM | 140 tested, under 10 active | shares compounds with Keap1 Nrf2 FP;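 active = at highest dose tested, delta Tm positive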
An asterisk follows results filed as active; ? = inconclusive; . = no result given. Only some compounds are listed: those with a hit (about 1.1% of all), similar ones and a draw of the others.

SMILES	LANA DNA inh	N-glyco inh	HDAC3 inhib	CASP6 VEID inh	Keap1 Nrf2 FP	NSD2 inh	Keap1 Kelch bind	others
COc1ccc(NC(=O)CCCN2C(=O)/C(=C\c3ccco3)SC2=S)cc1	1.1	-0.8	-2.5	.	-5.9	0.7	.
COc1ccc2ccccc2c1C(O)c1nccn1C (stereo unspecified)	54.8	-0.8	0.8	.	32.9*	18.8	0.1
CC(=O)c1c(C)[nH]c(C(=O)Nc2cc(S(=O)(=O)N3CCCCC3)ccc2C)c1C	2.1	8.8	4.8	0.3	-5.0	0.0	.
O=C(O)C[C@H]1C[C@H]2c3cc(NC(=O)Nc4ccccc4)ccc3O[C@H]2[C@H](CO)O1	.	.	.	-1.0	.	.	.
Cc1cc(-c2nc3ncccc3o2)ccc1NC(=O)c1ccc([N+](=O)[O-])o1	0.2	-0.9	.	-1.8	-1.1	2.1	.
O=C(O)c1ccccc1O	-1.1	0.4	0.9	.	-4.1	.	.
Nc1c(Cl)ncnc1NCc1ccccc1	28.1	-1.4	2.3	-1.3	30.7*	0.4	0
NC1=NC(=Nc2cccc(S(N)(=O)=O)c2)c2ccccc21	1.1	0.9	.	2.1	-6.3	1.0	.
O=S(=O)(O)c1ccc(O)c2cc(Nc3ccccc3)ccc12	120.4*	-2.3	.	.	25.1*	.	0.97*
NC(=O)c1cc2ccc(O)cc2oc1=NCc1ccccc1	21.6	-8.6	.	8.1	16.1*	0.2	-0.14	Sypro dye melt=-26
COc1ccc(CN(C)C[C@@H]2Oc3ccc(NC(=O)Nc4c(C)noc4C)cc3CC(=O)N([C@H](C)CO)C[C@@H]2C)cc1	.	.	.	-2.1	.	.	.
C[C@H](CO)N1C[C@H](C)[C@@H](CN(C)C(=O)c2ccccn2)Oc2cc(C#CC3CC3)ccc2S1(=O)=O	.	.	.	-0.8	.	.	.
O=Cc1cc([B-](F)(F)F)cs1	.	.	.	16.0	.	.	.
COc1ccc(CN(C)C[C@@H]2Oc3ccc(N(C)C)cc3CC(=O)N([C@@H](C)CO)C[C@@H]2C)cc1	.	.	.	-0.3	.	.	.
Cc1noc(C)c1NC(=O)Nc1ccc2c(c1)C(=O)N([C@H](C)CO)C[C@H](C)[C@H](CN(C)S(=O)(=O)c1c(C)noc1C)OCCCC[C@@H](C)O2	.	.	.	-0.4	.	.	.
C=CCn1ccc(=NC=C(C#N)C#N)c2ccccc21	23.6	4.8	16.4	-2.6	130.4*	-0.4	-0.04
S=C(c1ccc(-c2ccc(Br)cc2)o1)N1CCOCC1	.	-6.5	3.8	0.8	.	-0.4	.
c1ccc2[nH]c(-c3ccnc4ccccc34)nc2c1	-0.3	1.5	-6.0	.	-1.0	-2.3	.
Cc1cc(C)c[n+](-c2[nH]c(=O)sc2/C=N/NC([S-])=Nc2ccccc2)c1	36.5	4.2	.	1.5	26.0*	-1.2	-0.05	Sypro dye melt=-27.2
CC(C)=CCc1c(O)ccc2c1OC(c1ccc(O)c(O)c1)CC2=O (stereo unspecified)	0.5	8.5	4.7	16.1	0.2	.	.
Nc1ccc2nc3c(=O)n(C4CCCCC4)c(=O)[nH]c3nc2c1	39.1	7.0	.	-0.5	60.3*	-0.9	-0.05	Sypro dye melt=-34.2
Cc1ccc(S(=O)(=O)N(C)C[C@H]2OCCCC[C@H](C)Oc3ccc(NC(=O)Cc4ccccc4)cc3C(=O)N([C@H](C)CO)C[C@H]2C)cc1	.	.	.	-4.9	.	.	.
O=C(CSc1nc2ccccc2c(=O)n1CCCN1CCOCC1)Nc1ccccc1OC(F)F	12.1	-2.9	1.1	0.9	18.7*	.	-0.14	Sypro dye melt=-22.8
CC1CCC2(CC1)NC(=O)N(CC(=O)Nc1cccc(S(=O)(=O)N(C)c3ccccc3)c1)C2=O (stereo unspecified)	.	14.1	.	1.5	.	-0.9	.
CCNC(=O)C[C@@H]1CC[C@H]2[C@H](COc3ccc(NC(=O)Nc4ccccc4F)cc3C(=O)N2C)O1	.	.	.	0.4	.	.	.
SMILES	LANA DNA inh	N-glyco inh	HDAC3 inhib	CASP6 VEID inh	Keap1 Nrf2 FP	NSD2 inh	Keap1 Kelch bind	others
CCCCOc1[nH]c2nc(-c3ccco3)n(Cc3ccco3)c(=N)c2c1C#N	35.8	8.7	-5.0	.	16.2*	.	0.23
CO[C@@H]1CN(C)C(=O)c2ccc(NC(=O)Nc3cc(F)ccc3F)cc2OC[C@@H](C)NC[C@H]1C	.	.	.	2.0	.	.	.
C[C@@H]1CCCCO[C@@H](CN(C)C(=O)Nc2ccc(C(F)(F)F)cc2)[C@H](C)CN([C@@H](C)CO)C(=O)c2cc(NC(=O)Nc3ccc4c(c3)OCO4)ccc2O1	.	.	.	-5.3	.	.	.
CC(=O)c1ccc(NC2=C(N3CCOCC3)C(=O)c3ccccc3C2=O)cc1	1.1	11.3	?	.	-5.3	.	.
O=c1[nH]c(-[n+]2ccccc2)c(/C=N/NC([S-])=Nc2ccccc2)s1	25.9	-0.2	7.1	2.7	17.0*	1.4	-0.07
O=C(NCCCCNC(=O)C1CCCC1)C1CCCC1	0.4	0.3	-2.1	.	-6.3	-0.7	.
COc1ccc(/C=N/NC(=O)c2nn(-c3ccc(Cl)cc3)c(=O)c3c(N)scc23)cc1	3.1	2.0	5.7	.	-0.4	1.8	.
CCc1ccc[n+](-c2[nH]c(=O)sc2/C=N/NC([S-])=Nc2ccccc2)c1	89.3*	-4.0	6.6	10.0	49.4*	-4.8	-0.11	Sypro dye melt=-25
CC(C)(O)c1cn([C@@H]2C[C@@H]3O[C@H](CO)CC[C@@H]3O[C@@H]2CCc2ccc(-c3cccnc3)cc2)nn1	.	.	.	-3.9	.	.	.
COc1cc(Cl)c(C)cc1NCC(=O)Nc1cccc(S(=O)(=O)N2CCCC2)c1	15.3	3.7	-2.2	1.5	28.0*	-2.9	-0.1	Sypro dye melt=-27.4
CCCCC(CC)C(=O)Oc1ccc(O)c(C(C)(C)C)c1 (stereo unspecified)	-0.9	-1.7	17.3	-0.1	14.9*	.	0.05
C/C(=N/Nc1ccccc1C(=O)O)c1cccs1	.	1.7	6.7	5.3	73.5*	2.7	-0.04	Sypro dye melt=-27.1
CCC(=O)N1[C@H](CO)[C@H]2c3ccccc3N(C(=O)c3ccncc3)C[C@H]21	.	.	.	0.1	.	.	.
Cc1cc[n+](-c2[nH]c(=O)sc2/C=N/NC([S-])=Nc2ccccc2)cc1	48.0	-0.3	2.0	41.0*	31.7*	0.3	0.09
Cn1c(=O)c(N)c2c3c(c(Br)ccc31)C(=O)c1ccccc1-2	124.3*	12.1	2.0	-0.2	31.3*	.	0.07
O=C1/C(=C\c2cc(Br)cc(Br)c2O)SC(=S)N1Cc1ccccc1	-2.3	-3.2	0.1	.	-4.2	8.1	.
O=C1c2ccccc2C(=O)c2c1ccc(O)c2O	22.3	-5.1	.	.	13.0*	.	0.08
O=C(CN1CCN(C(=O)CNC(=O)c2ccc3c(c2)OCO3)CC1)Nc1ccc(F)cc1	.	0.1	6.2	1.6	61.8*	0.6	-0.08
Cc1cc(C)c2c(SC(C)C)nc(N)nc2n1	14.5	1.3	0.4	0.6	22.8*	29.9	-0.18
CS(=O)(=O)N1CCCC(C(=O)Nc2ccc(F)c(F)c2)C1 (stereo unspecified)	16.9	1.0	2.3	-5.4	41.6*	-3.3	-0.08	Sypro dye melt=-26.6
